In PubChem BioAssay (NCI):
Where “and” joins values, the source holds several entries; their conditions need not be identical. Equal values may be shown once. Compounds without any hit were thinned out: in the full panel of roughly 83,000, 20% have a hit.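 Each cell line was grown in a 96-well plate and treated with one concentration of compound for 48 hours. Values below 10 were considered active.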 Values without a mark were called inactive. Calls of active or inactive are those of the source.

System: MDA-MB-468 breast
Test: NCI-60 one-dose screen, 48 h (100 = growth as untreated, 0 = no growth, -100 = all killed)
Details: 10 µM unless noted

SMILES | growth
CC[C@]12C=CCN3CC[C@@]4(c5ccc(OC)cc5N(C)[C@H]4[C@@](O)(C(=O)OC)[C@@H]1OC(=O)CCC(=O)N[C@@H](Cc1c[nH]c4ccccc14)C(=O)OC)[C@@H]32 | -20.8% (active)
O=C(CCCCN1CCOCC1)Nc1ccc(Cn2nnc3c2C(=O)c2nnn(Cc4ccc(NC(=O)CCCCN5CCOCC5)cc4)c2C3=O)cc1 | -76.9% (active)
CC1(C)NCCC[C@]2(C)[C@H]3CC=C4[C@@H]5C[C@](C)(COC(=O)c6ccccc6C(=O)O)CC[C@]5(C)CC[C@@]4(C)[C@]3(C)CC[C@@H]12 | 29.5%
NCCNc1nc2ccccc2c2c(=O)c3cc(F)cc(Cl)c3sc12 | -12.5% (active)
Nc1nc(-c2ccc(F)cc2)cc(-c2cnn(-c3ccccc3)n2)n1 | 104%
CCCCCCCCCCCCCCCCCCOc1ccccc1CC(=O)NCC[N+]1(C)CCCCC1 | 7.37% (active)
O=C(Nc1ccc(F)cc1)Nc1ccc(NC(=O)c2cc(Cl)nc3ccccc23)cc1 | 38.7%
COc1ccc2c(c1)c(-c1nnc(N)nc1-c1c[nH]c3ccc(F)cc13)cn2C | 2.84% (active)
CCOC(=O)c1ccc(NC(=O)Nc2nccs2)cc1 | -30.4% (active)
O=C(O)C(C(=O)O)c1cccc2ccccc12 | 101%
COc1ccc(C(=O)C/C(=C\c2ccc(O)c(OC)c2)C(=O)NN)cc1 | 27.6%
COc1ccc(-c2nc(SC)nc(N3CCOCC3)c2C#N)cc1 | 101%
CCn1cc(C(=O)O)c(=O)c2cc(F)c(N3CCN(S(=O)(=O)c4ccc(OC)c(OC)c4)CC3)cc21 | 100%
CC(C)NS(=O)(=O)/N=C1\NC(=O)NC1=C(Cl)Cl | 60.6%
COc1ccc(C(=NN=C(N)N)c2ccc(OC)cc2)cc1 | -17.7% (active)
O=C(CC12CC3CC(CC(C3)C1)C2)NCCOCCOCCNC(=O)c1cc2c(o1)C(=O)c1ccccc1C2=O | -60.7% (active)
COc1ccc(-c2nc3ccc(-c4nc5ccc(N6CCN(c7ccncc7)CC6)cc5[nH]4)cc3[nH]2)cc1OC | -46.3% (active)
O=C(/C=C(/C=C/c1csc2ccccc12)OB(F)F)/C=C/c1csc2ccccc12 | -3.4% (active)
COc1ccc(Cl)cc1NC(=O)c1cc2c([nH]1)-c1nc(N)sc1CCC2 | 103%
CC1=C(C(=O)Nc2ccc(F)cc2)C(c2ccccc2)C2=C(CC(C)(C)CC2=O)N1 (stereo not given) | 67.7%

SMILES | growth
CCCCCN(CCCCC)CCCNc1c2c(nc3ccc(Cl)cc13)CCCC2 | 8.01% (active)
O=C(OCc1ccccc1)c1ccccc1 | 95% and 74.9%
CC(/C=C1\SC(=S)N(CC(=O)NC(Cc2c[nH]c3ccccc23)C(=O)O)C1=O)=C\c1ccccc1 (stereo not given) | 95.1%
CCC(O)CC(CC)CO (stereo not given) | 113%
COc1cc(-c2ccc(-c3ccc(C(=N)N)s3)s2)cc(OC)c1OC | 23.8%
COc1cc(-c2c(C#N)c(N)n3c(nc4ccccc43)c2C#N)cc(Br)c1OC | 36.5%
COc1cc(C(=O)Oc2ccccc2OC(=O)c2cc(OC)c(OC)c(OC)c2)cc(OC)c1OC | 105%
O=C(O)CS(=O)c1ccc(Cl)cc1 (stereo not given) | 103%
O=S(=O)(NCCNc1nccc(-c2c(-c3ccc(F)c(O)c3)nc3sccn23)n1)c1ccc(F)cc1 | 29.3%
CC(=O)c1c(C)nc2ccccc2c1/C=C/c1ccc(F)cc1 | 46.1%
COc1cc(F)c(F)c(Nc2ccc(I)cc2F)c1NS(=O)(=O)C1(C[C@H](O)CO)CC1 | 67.4%
Fc1ccc(Nc2nc3nonc3nc2Nc2ccc(F)cc2)cc1 | -4.42% (active)
CN1C(=O)N(C)C2C1NN=c1s/c(=C\C=C\c3ccccc3)c(=O)n12 (stereo not given) | 13.9%
CCCOC(=O)Nc1nc2ccc(SCC)cc2s1 | 46.2%
CC(/C=N/NC(=O)c1cc(-c2ccco2)[nH]n1)=C\c1ccccc1 | 117%
COc1ccc(/C=C2\COc3ccc(O)cc3C2=O)cc1OC | 103%
CN1C(=O)[C@H]2c3c1cccc3[C@@]13NC(=O)O[C@H]1[C@H](CCC3(C)C)C2(C)C | 78.6%
CN1CCN(c2cc(Nc3cc(C4CC4)[nH]n3)nc(Nc3ccc(CC(=O)NCc4cccc(F)c4)cc3)n2)CC1 | 98.8%
CCNCc1ccccc1 | 98.6%
COc1ccc(C(=S)N2CCN(c3cccc(C)c3)CC2)cc1OC | 66.3%
